The structures appear in SMILES notation. Inconclusive results are not listed. The source made the active and inactive calls. How the source made its calls: active means hit-call score of the fitted dose curve at least 0.9, where 1 is the maximum; inconclusive means response in the unintended direction; inactive means score below 0.9.

The assay has as its system Japanese medaka Peroxisome Proliferator-activated Receptor gamma (PPARg), gene 100304459. Briefly: ATG_jmPPARg_EcoTox2: Attagene TRANS-FACTORIAL EcoTox-2 HepG2 Assay for Japanese medaka Peroxisome Proliferator-activated Receptor gamma (PPARg). As for the experimental part:
ATG_EcoTox2 is a cell-based, multiplexed assay created by modifying the existing Attagene TRANS-FACTORIAL system to include a panel of nuclear receptors from some or all the following species: human (Homo sapiens), african clawed frog (Xenopus laevis), rainbow trout (Oncorhynchus mykiss), japanese medaka (Oryzias latipes), and zebrafish (Danio rerio). The ECOTOX2-FACTORIAL format uses HepG2, a human liver cell line, with measurements taken at 24 hours after chemical dosing in a 24-well plate. ATG_jmPPARg_EcoTox2 is one of 29 assay components calculated in the ATG_EcoTox2 assay. It is designed to make measurements of mRNA induction, a form of inducible reporter, as detected with fluorescence intensity signals by Reverse transcription polymerase chain reaction (RT-PCR) and Capillary electrophoresis technology.The assay endpoint ATG_jmPPARg_EcoTox2 was analyzed in the positive analysis fitting direction relative to DMSO as the negative control and baseline of activity. Using a type of inducible reporter, measures of mRNA for gain-of-signal activity can be used to understand the reporter gene at the transcription factor-level as they relate to the gene PPARg. Furthermore, this assay endpoint can be referred to as a primary readout, because this assay has produced multiple assay endpoints where this one serves a reporter gene function. To generalize the intended target to other relatable targets, this assay endpoint is annotated to the nuclear receptor intended target family, where the subfamily is non-steroidal.
Human liver HepG2 cells are transiently transfected with multiple reporter transcription units (MRTUs) in 6-well plates using FuGene 6 reagent (Roche; 3 ml FuGene/1 mg DNA). The MRTU constructs are regulated by a cis-regulating element (promoter). Each RTU expresses a GAL4-UAS that regulates the transcription of a nearby target reporter gene sequence. A major difference between the CIS and TRANS system is that in CIS activities of endogenous TFs are measured, whereas the TRANS assay evaluates changes in activities of exogenous, chimeric NR-Gal4 proteins. […] At the end of 24 hour incubation, total RNA was isolated using TriZol reagent (Invitrogen). The isolated RNA is then reverse-transcribed using oligo(dT) primer and Mo-MLV reverse transcriptase (Invitrogen) with DNAse I (Ambion) treatment for 30 min. The one-tenth of the produced cDNA was amplified by PCR using Taq DNA polymerase (Invitrogen) and two reporter sequence-specific primers. The PCR products were fluorescently labeled by primer extension with 6-arboxyfluorescein (6-FAM) 5'-labeled reporter sequence-specific primer (2 min at 95 C, 20 s at 68 C and 10 min at 72 C) and these products were digested with 5U of HpaI (New England Biolabs) for 2h at 37 C. The fragments were purified using Qiaquick PCR columns (Qiagen), analyzed on an ABI 3130xL genetic analyzer (Applied Biosystems) with peak positions identified by using a set of X-rhodamine (ROX)-labeled MapMarker1000 molecular weight standards (BioVentures). The raw capillary electrophoresis data was processed using Attagraph software (Attagene).
In the case of `Cc1ccc(C)c(OCCCC(C)(C)C(=O)O)c1`, the outcome was inactive.
Consider `C=C(c1ccc(C(=O)O)cc1)c1cc2c(cc1C)C(C)(C)CCC2(C)C`, for which the AC50 was 5.55 µM (active).
As to `CC(C)OC(=O)C(C)(C)Oc1ccc(C(=O)c2ccc(Cl)cc2)cc1`, the compound was classed as inactive.
On the same count and under the same terms, the same measure for `C[C@]12C=CC(=O)C=C1CC[C@@H]1[C@@H]2C(=O)C[C@@]2(C)[C@H]1CC[C@]2(O)C(=O)CO`: “inactive”; for `Cc1c(C)c2c(c(C)c1O)CCC(C)(COc1ccc(CC3SC(=O)NC3=O)cc1)O2` (stereo not drawn): “inactive”; for `CN(CCOc1ccc(CC2SC(=O)NC2=O)cc1)c1ccccn1` (stereo not drawn): “inactive”.
Take `Cc1nc(-c2ccc(C(F)(F)F)cc2)sc1C(=O)NCc1ccc(OC(C)(C)C(=O)O)cc1`: the AC50 is 20.9 µM (active).
Regarding `CC(c1cc2ccccc2s1)N(O)C(N)=O` (stereo not drawn), the call was inactive.

The record behind these values is PubChem BioAssay AID2284353 (EPA ToxCast).
